# ELG1 DNA repair = qHTS screen for small molecules that inhibit ELG1-dependent DNA repair in human embryonic kidney (HEK293T) cells expressing luciferase-tagged ELG1; HEK293T ELG1-luciferase reporter, luminescence, 16 h; DNA damage induced by 5-fluorouridine; Potency, µM (top dose mostly 46.1 µM), for the others: at the highest dose activity change, negative = inhibition, hits mostly inhibitors; actives 2.3% (n = 330,000); AID 504467, 2011; further: potency means the concentration at half of the fitted maximal effect; nearly all actives have a fitted effect of over 55% in size
#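 Step one: seed 2,000 cells per well. Step two: pin-transfer compound or DMSO alongside 5-fluorouridine. Step three: incubate 16 hr, 37 °C, 5% CO2. Step four: add ONE-Glo, wait 30 min, read luminescence.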
# TDP1 cell noCPT = qHTS for Inhibitors of human tyrosyl-DNA phosphodiesterase 1 (TDP1): qHTS in cells in absence of CPT; DT40 Tdp1-/- hTDP1 cells, no CPT, ATP luminescence, 48 h; Potency, µM (titrated, usually from 46.2 µM), for the others: at the top dose activity change, negative = growth inhibition, actives largely listed as inhibitors; actives 15% (n = 420,000); AID 686978, 2013; further: potency means the concentration at half of the fitted maximal effect; nearly all actives have a fitted effect of over 55% in size
#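 Stably hTDP1-transfected Tdp1-null chicken DT40 cells were treated with library compounds minus camptothecin and grown for at least 48 hr at 37 °C, after which cellular ATP was quantified by luminescence.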
# RORg inh = qHTS for inhibitors of ROR gamma transcriptional activity; Nuclear receptor ROR-gamma (Mus musculus), P51450; Drosophila S2 Gal4-RORgamma UAS-luciferase reporter, 20 h; Potency, µM (top dose mostly 53.6 µM), without a hit: top-dose activity change, negative = inhibition, hits mostly inhibitors; actives 5.4% (n = 310,000); further: potency means the concentration at half of the fitted maximal effect; nearly all actives have a fitted effect of over 60% in size
# Target sequence (P51450 whole entry, looked up, the tested form may be a part): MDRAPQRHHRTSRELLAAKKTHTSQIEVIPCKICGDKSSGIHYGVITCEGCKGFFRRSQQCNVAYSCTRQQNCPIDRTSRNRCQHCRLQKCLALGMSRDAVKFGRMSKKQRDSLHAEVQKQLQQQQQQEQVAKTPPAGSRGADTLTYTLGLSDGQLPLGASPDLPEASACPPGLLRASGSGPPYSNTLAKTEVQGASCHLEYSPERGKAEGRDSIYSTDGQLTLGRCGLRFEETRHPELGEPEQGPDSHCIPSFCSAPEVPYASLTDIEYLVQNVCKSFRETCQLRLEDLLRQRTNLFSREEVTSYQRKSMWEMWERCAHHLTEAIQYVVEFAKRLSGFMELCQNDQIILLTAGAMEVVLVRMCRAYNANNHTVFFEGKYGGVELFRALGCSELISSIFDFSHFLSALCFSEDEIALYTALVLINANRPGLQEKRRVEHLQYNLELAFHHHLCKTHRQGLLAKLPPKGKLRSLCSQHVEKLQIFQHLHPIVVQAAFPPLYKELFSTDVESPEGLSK
#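 In this cell-based reporter format, copper sulfate (700 uM final) drives Gal4–ROR gamma fusion expression from a metallothionein promoter in Drosophila Schneider cells; compounds preincubated 1 hr, reporter read after 20 hr at ambient temperature.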
# DT40 TDP1 CPT = qHTS for Inhibitors of human tyrosyl-DNA phosphodiesterase 1 (TDP1): qHTS in cells in presence of CPT; chicken DT40 Tdp1-/-;hTDP1 cells + 20 nM CPT, ATP luminescence, 48 h; Potency, µM (doses to about 46.2 µM), without a hit: at the highest dose activity change, negative = growth inhibition, actives largely listed as inhibitors; actives 12% (n = 420,000); AID 686979, 2013; further: potency means the concentration at half of the fitted maximal effect; nearly all actives have a fitted effect of over 55% in size
#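 Chicken DT40 Tdp1-/- cells stably complemented with human TDP1 were seeded at 400 cells/well in medium containing 20 nM camptothecin, exposed to pin-transferred compounds, and grown at 37 °C for at least 48 hr. Viability was read as ATP luminescence.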
# IL1B secr inh = qHTS for Inhibitors of Inflammasome Signaling: IL-1-beta AlphaLISA Primary Screen. THP-1 LPS/ATP IL-1B secretion, AlphaLISA, 16 h; hits give low values. activity change, % at 57.5 µM. actives 4.7% (n = 360,000). AID 743279, 2014; in the data active means activity change below about -50%; inconclusive means mostly about -30% to -49%
#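 THP-1 cells pretreated 1 hr with compounds (up to 57.5 uM final), then stimulated with LPS (250 ng/mL final) plus ATP (1.25 mM final); secreted IL-1B measured by AlphaLISA after 16 hr, decreased signal indicating inhibition.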
# Gal4-VP16 FLuc = VP16 counterscreen qHTS for inhibitors of ROR gamma transcriptional activity. Drosophila S2 Gal4-VP16 UAS-luciferase, luminescence, 20 h. actives 3.5% (n = 310,000). Potency, µM (top dose mostly 53.6 µM), for the others: top-dose activity, negative = inhibition, hits mostly inhibitors;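 further: Gal4-VP16 expression switched on by copper sulfate through the metallothionein promoter; potency means the concentration at half of the fitted maximal effect; nearly all actives have a fitted effect of over 50% in size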
# An asterisk follows results filed as active; i = inactive; u = inconclusive; x = not tested or not shown. Sampled rows, rich in hits. Any-hit rate of the full collection: about 21%. Unless noted, the call rests on the fitted dose curve; in most records, active means well fitted curve in the direction sought with a large enough effect; inconclusive means small, poorly fitted or top-dose-only effect, or another doubt; inactive means no such curve, though single readings can be large; an effect the other way counts as inactive or inconclusive. On the % scale 0 is the no-effect control and ±100 the full control effect.
SMILES,ELG1 DNA repair,TDP1 cell noCPT,RORg inh,DT40 TDP1 CPT,IL1B secr inh,Gal4-VP16 FLuc
COc1ccc(C(C#N)CC(=O)c2ccc(OCc3ccccc3)c(OC)c2)cc1OC (stereo unspecified),x,u,x,u,6,x
CC1(c2nnnn2Cc2ccccc2)CCC(=O)N1Cc1cccnc1 (stereo unspecified),x,-9%,x,-7%,6,x
CCC(=O)NC(c1cccs1)c1cc(Cl)c2cccnc2c1O (stereo unspecified),2%,3.3µM*,23%,4.6µM*,66,-9%
Cc1cccc(-n2c(C)nnc2SCC(=O)NC(C)c2ccco2)c1 (stereo unspecified),x,-14%,x,-19%,x,x
CCCCN1C(=O)C(CC(=O)NC2CCCCC2)CC(C(=O)N(C(C)C)C(C)C)=C1C (stereo unspecified),x,u,x,-24%,-16,x
O=C(NC(=S)NNC(=O)c1cccs1)c1ccccc1,13%,15µM*,5.6µM*,u,84,16µM*
CC(C)Oc1cccc(C(=O)C2CCCN(C(=O)CCc3cnn(C)c3)C2)c1 (stereo unspecified),u,u,21%,16µM*,14,-9%
COC(=O)[C@@H]1C[C@@H]2CC[C@@H](O)C[C@@H]2N1Cc1ccc(C)s1,x,x,-15%,x,x,-12%
OCCNc1ncnc2c1ncn2[C@H]1CN(C2CCCC2)C[C@@H](CO)O1,x,1%,x,-1%,22,x
O=C(Nc1cccc(-c2cscn2)c1)C1CCN(Cc2ccc(CO)o2)CC1,8%,u,0%,-10%,0,-4%
FC(F)(F)c1ccccc1-c1nc(NCCN2CCOCC2)c2ccccc2n1,x,-11%,14%,0%,x,-8%
CCOc1ccc2c(c1)[N+](C)(C)C(C)(C)C=C2C,-9%,15µM*,39%,5.8µM*,-55*,-1%
COCCN(CCOC)S(=O)(=O)c1ccc(C(=O)Nc2nnc(C)o2)cc1,u,-6%,10µM*,0%,28,u
CCC1Nc2ncnc(N3CCN(c4ccccn4)CC3)c2N(Cc2ccc(Cl)cc2)C1=O (stereo unspecified),u,u,x,u,-59*,x
CNC(=O)Cn1ncc2c(C)n(Cc3ccc(C)cc3)c(C)c2c1=O,4%,u,-23%,-14%,-7,12%
NNC(=O)CNC(c1ccccc1)c1cc(Br)ccc1NC(=O)c1ccc(Br)cc1 (stereo unspecified),-6%,-19%,-1%,u,-63*,-3%
O=C(Nc1ccc2nn(-c3ccccc3)nc2c1)c1ccc(-c2cccc(Cl)c2)o1,x,u,x,-25%,x,x
COC(=O)c1ccc2c(=O)n(CCCCCC(=O)O)c(=S)[nH]c2c1,5%,u,7.1µM*,-24%,42,14µM*
O=C1[C@H]2[C@@H](c3ccc(C(F)(F)F)cc3)N[C@]3(CCCN(Cc4ccco4)C3=O)[C@H]2C(=O)N1Cc1ccccc1,x,-4%,x,-3%,29,x
Cc1ccc(C)c(Oc2coc3cc(OCC(=O)Nc4ccccc4C(C)C)ccc3c2=O)c1,26µM*,x,u,x,x,-9%
COc1ccc(Oc2ncc3nc(-c4ccc(OC)cc4)c(=O)n(C)c3n2)cc1,x,-15%,11%,-11%,x,7%
O=C(NC(CC(=O)N1CCN(c2ccc([N+](=O)[O-])cc2)CC1)c1ccccc1)c1ccccc1Cl (stereo unspecified),u,16µM*,u,u,-16,-9%
CC1CCN(S(=O)(=O)c2ccc(C(=O)Nc3nnc(-c4ccco4)o3)cc2)CC1,u,18µM*,0.35µM*,15µM*,i,0.5µM*
Cc1cccc(C(=O)NNC(=O)c2ccco2)c1,u,1%,20%,-1%,-13,3%
CCOC(=O)c1cc2c(c(CCO)n1)[C@H](CCO)N(S(=O)C(C)(C)C)C2 (stereo partly specified),x,10%,x,-9%,15,x
SMILES,ELG1 DNA repair,TDP1 cell noCPT,RORg inh,DT40 TDP1 CPT,IL1B secr inh,Gal4-VP16 FLuc
O=C1CC[C@@H](O)CCN1CC[C@H](Sc1ccccc1)c1ccccc1,u,u,5%,u,5,-4%
O=C(NCc1ccccc1)c1cc[n+]([O-])cc1,5%,27%,-24%,4%,21,-3%
COc1ccccc1Cn1c(/C=C/c2ccccc2)nc2ccccc21,u,u,u,u,-80*,22µM*
NCCCn1c(C(=O)c2ccc(Cl)cc2)c2ccc(C(F)(F)F)cc2[n+]1[O-],27%,u,x,u,-22,x
O=C(c1cccc(Br)c1)c1cn(-c2ccccc2)nc1C(=O)c1ccccc1,u,16µM*,8%,18µM*,-26,-9%
CC(C)C(NC(=O)C12CC3CC(CC(C3)C1)C2)C(=O)N/N=C/C1=C(N2CCOCC2)C(=C\c2ccc([N+](=O)[O-])cc2)/CC1 (stereo unspecified),15%,-24%,-19%,-22%,-6,-8%
COC(=O)/C=c1/sc2nc3ccccc3n2c1=O,0%,u,-36%,u,10,3%
Fc1ccc(-c2nnc(CN3CCN(c4ccccn4)CC3)o2)cc1,x,-14%,x,-4%,x,x
Cc1cc(C(=O)N2CCN(c3ccc(C(F)(F)F)cn3)CC2)c(C)o1,u,10µM*,u,u,-12,-22%
CC(C)CC1C(=O)N(Cc2cn(CCC3OCCO3)nn2)CCS(=O)(=O)N1Cc1ccc(-c2ccccc2)cc1 (stereo unspecified),x,21µM*,x,18µM*,-9,x
Cc1cc(C)c(C(N)=O)c(SCC(=O)c2ccc(Cl)cc2)n1,12%,u,15%,u,-20,u
Cc1cc(C)cc(Nc2ncnc3c2nc2n3CCCC2)c1,x,9.2µM*,x,9.2µM*,x,x
Cc1ccc(/C=C(\NC(=O)c2ccccc2)C(=O)N2CCCC2C(=O)O)cc1 (stereo unspecified),1%,16%,-14%,-3%,8,-4%
COc1cc(CN(C2CC2)S(=O)(=O)c2ccccc2Br)cc(OC)c1,u,13µM*,x,u,4,x
COCCNc1nc(-c2cc(C)n(CCc3ccc(OC)cc3)c2C)cs1,u,18µM*,-8%,16µM*,-16,0%
